Laboratory results taken from PubChem BioAssay AID1159580 (chemical genetic matrix, 2015).
Among all 5,500 compounds or so, about 2,000 (36%) were called active. Another 18% or so got no clear call; they are omitted. No stated cut-off is given here; in the data, active means normalized growth mostly below about 0.91 (no sharp cut-off); inconclusive means no clear call, values can overlap the other calls; inactive means mostly above about 0.92. Some of the results follow.

Experiment: chemical genetic growth profiling, strain panel (AID 1159580);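 further: tested at 20 µM; growth read once vehicle control cultures reached saturation at 30 °C; 1 = growth at the plate median or of vehicle wells; lower values mean less growth of the strain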
Conditions: growth OD

Measured: normalized growth

COc1ccc(CC(=O)c2ccc(O)cc2O)cc1
active: S. cerevisiae deletion strains, locus YKR001C, strain vps1, hits give low values 0.766 | S. cerevisiae deletion strains, locus YLR262C, strain YPT6 (second series), hits give low values 0.768 | S. cerevisiae deletion strains, locus YLR371W, strain rom2, hits give low values 0.86 | S. cerevisiae deletion strains, locus YLR418C, strain cdc73, hits give low values 0.744 | S. cerevisiae deletion strains, locus YNL071W, strain lat1, hits give low values 0.851 | S. cerevisiae deletion strains, locus YNL307C, strain MCK1, hits give low values 0.699 | S. cerevisiae deletion strains, locus YOL147C, strain pex11, hits give low values 0.908 | S. cerevisiae deletion strains, locus YOR184W, strain ser1, hits give low values 0.831 | S. cerevisiae deletion strains, locus YPL051W, strain arl3, hits give low values 0.885 | S. cerevisiae deletion strains, locus YPR163C, strain tif3, hits give low values 0.752
inactive: S. cerevisiae deletion strains, locus YKL068W, hits give low values 0.98 | S. cerevisiae deletion strains, locus YKL085W, strain MDH1 (second series), hits give low values 0.992 | S. cerevisiae deletion strains, locus YKL085W, strain MDH1, hits give low values 0.992 | S. cerevisiae deletion strains, locus YKL160W, strain elf1, hits give low values 0.938 | S. cerevisiae deletion strains, locus YKL190W, strain CNB1, hits give low values 0.975 | S. cerevisiae deletion strains, locus YKR026C, strain gcn3, hits give low values 0.988 | S. cerevisiae deletion strains, locus YKR091W, strain srl3, hits give low values 0.988 | S. cerevisiae deletion strains, locus YLL001W, strain dnm1, hits give low values 0.944 | S. cerevisiae deletion strains, locus YLL026W, hits give low values 0.993 | S. cerevisiae deletion strains, locus YLL041C, strain sdh2, hits give low values 0.99 | S. cerevisiae deletion strains, locus YLR027C, strain aat2, hits give low values 0.997 | S. cerevisiae deletion strains, locus YLR039C, strain RIC1, hits give low values 0.686 | S. cerevisiae deletion strains, locus YLR058C, strain SHM2, hits give low values 0.946 | S. cerevisiae deletion strains, locus YLR102C, strain apc9, hits give low values 0.966 | S. cerevisiae deletion strains, locus YLR113W, strain HOG1, hits give low values 0.938 | S. cerevisiae deletion strains, locus YLR221C, strain rsa3, hits give low values 0.955 | S. cerevisiae deletion strains, locus YLR258W, strain gsy2, hits give low values 0.984 | S. cerevisiae deletion strains, locus YLR262C, strain YPT6, hits give low values 0.669 | S. cerevisiae deletion strains, locus YLR268W, strain sec22, hits give low values 0.931 | S. cerevisiae deletion strains, locus YLR320W, strain mms22, hits give low values 0.895 | S. cerevisiae deletion strains, locus YLR330W, strain CHS5, hits give low values 0.923 | S. cerevisiae deletion strains, locus YLR342W, strain FKS1 (second series), hits give low values 0.864 | S. cerevisiae deletion strains, locus YLR342W, strain FKS1, hits give low values 0.972 | S. cerevisiae deletion strains, locus YLR357W, strain rsc2, hits give low values 1.01 | S. cerevisiae deletion strains, locus YLR370C, strain arc18, hits give low values 0.978 | S. cerevisiae deletion strains, locus YLR384C, strain iki3, hits give low values 0.999 | S. cerevisiae deletion strains, locus YML016C, strain PPZ1, hits give low values 0.976 | S. cerevisiae deletion strains, locus YML032C, strain rad52, hits give low values 0.938 | S. cerevisiae deletion strains, locus YML120C, strain ndi1, hits give low values 0.988 | S. cerevisiae deletion strains, locus YML124C, strain tub3, hits give low values 0.981 | S. cerevisiae deletion strains, locus YMR058W, strain fet3, hits give low values 0.969 | S. cerevisiae deletion strains, locus YMR078C, strain ctf18, hits give low values 0.956 | S. cerevisiae deletion strains, locus YMR125W, strain sto1, hits give low values 0.997 | S. cerevisiae deletion strains, locus YMR129W, hits give low values 0.993 | S. cerevisiae deletion strains, locus YMR205C, strain PFK2, hits give low values 0.92 | S. cerevisiae deletion strains, locus YMR223W, strain ubp8, hits give low values 0.952 | S. cerevisiae deletion strains, locus YMR231W, strain pep5, hits give low values 0.968 | S. cerevisiae deletion strains, locus YMR307W, strain GAS1, hits give low values 0.688 | S. cerevisiae deletion strains, locus YNL067W, strain RPL9B, hits give low values 0.945 | S. cerevisiae deletion strains, locus YNL128W, strain TEP1, hits give low values 0.98 | S. cerevisiae deletion strains, locus YNL153C, strain GIM3, hits give low values 0.978 | S. cerevisiae deletion strains, locus YNL183C, strain NPR1, hits give low values 0.91 | S. cerevisiae deletion strains, locus YNL209W, strain ssb2, hits give low values 0.998 | S. cerevisiae deletion strains, locus YNL233W, strain BNI4, hits give low values 0.935 | S. cerevisiae deletion strains, locus YNL248C, strain rpa49, hits give low values 0.987 | S. cerevisiae deletion strains, locus YNL250W, strain rad50, hits give low values 1.02 | S. cerevisiae deletion strains, locus YNL271C, strain bni1, hits give low values 0.964 | S. cerevisiae deletion strains, locus YNL298W, strain CLA4, hits give low values 0.949 | S. cerevisiae deletion strains, locus YNL322C, strain KRE1 (second series), hits give low values 0.971 | S. cerevisiae deletion strains, locus YNL322C, strain KRE1, hits give low values 0.952 | S. cerevisiae deletion strains, locus YNR049C, strain mso1, hits give low values 0.986 | S. cerevisiae deletion strains, locus YNR052C, strain pop2, hits give low values 0.973 | S. cerevisiae deletion strains, locus YOL012C, strain htz1 1.38 | S. cerevisiae deletion strains, locus YOR001W, strain rrp6, hits give low values 0.998 | S. cerevisiae deletion strains, locus YOR061W, strain CKA2, hits give low values 0.983 | S. cerevisiae deletion strains, locus YOR069W, strain VPS5, hits give low values 0.965 | S. cerevisiae deletion strains, locus YOR070C, strain gyp1, hits give low values 0.962 | S. cerevisiae deletion strains, locus YOR080W, strain dia2, hits give low values 0.999 | S. cerevisiae deletion strains, locus YOR083W, strain WHI5, hits give low values 0.946 | S. cerevisiae deletion strains, locus YOR106W, strain vam3, hits give low values 0.952 | S. cerevisiae deletion strains, locus YOR136W, strain idh2, hits give low values 0.972 | S. cerevisiae deletion strains, locus YOR144C, strain elg1, hits give low values 0.966 | S. cerevisiae deletion strains, locus YOR231W, strain MKK1, hits give low values 0.953 | S. cerevisiae deletion strains, locus YOR265W, strain rbl2, hits give low values 0.974 | S. cerevisiae deletion strains, locus YOR270C, strain vph1, hits give low values 0.84 | S. cerevisiae deletion strains, locus YOR290C, strain snf2, hits give low values 0.929 | S. cerevisiae deletion strains, locus YOR316C, strain cot1, hits give low values 0.966 | S. cerevisiae deletion strains, locus YPL078C, strain atp4, hits give low values 0.911 | S. cerevisiae deletion strains, locus YPL106C, strain sse1, hits give low values 1.02 | S. cerevisiae deletion strains, locus YPL240C, strain hsp82, hits give low values 0.978 | S. cerevisiae deletion strains, locus YPL256C, strain CLN2, hits give low values 0.969 | S. cerevisiae deletion strains, locus YPR119W, strain clb2, hits give low values 0.975 | S. cerevisiae deletion strains, locus YPR141C, strain kar3, hits give low values 0.983 | S. cerevisiae deletion strains, locus YPR167C, strain met16, hits give low values 0.97 | S. cerevisiae deletion strains, strain wtn01, hits give low values 0.919 | S. cerevisiae strains, strain wild type, hits give low values 0.95
